The panel holds about 83,000 compounds, 20% with a hit somewhere; the sample as a whole holds those more often.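 A percent growth of 40 corresponds to 60% growth inhibition; 0 means no net growth; -100 means all cells died. Active threshold: below 10.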 A number with no mark means an inactive call. Active and inactive are the calls of the source.
Assays:
Test in all cases: NCI-60 one-dose screen, 48 h (100 = growth as untreated, 0 = no growth, -100 = all killed)
Settings in all cases: 10 µM unless noted
EKVX NSCLC = tested on: EKVX NSCLC
SN12C renal = tested on: SN12C renal
UO-31 renal = tested on: UO-31 renal
TK-10 renal = tested on: TK-10 renal
ACHN renal = tested on: ACHN renal
CAKI-1 renal = tested on: CAKI-1 renal
A498 renal = tested on: A498 renal
CCRF-CEM leukemia = tested on: CCRF-CEM leukemia
MOLT-4 leukemia = tested on: MOLT-4 leukemia
SR leukemia = tested on: SR leukemia

Row | Compound | growth (EKVX NSCLC) | growth (SN12C renal) | growth (UO-31 renal) | growth (TK-10 renal) | growth (ACHN renal) | growth (CAKI-1 renal) | growth (A498 renal) | growth (CCRF-CEM leukemia) | growth (MOLT-4 leukemia) | growth (SR leukemia)
1 | CSC1=Nc2c(c(C)c(-c3ccccc3)n2CCCN2CCCCC2)C2=NC(=O)C[C@H](C)N12 | 41.9% | 45.5% | 56.6% | 48.7% | 66.8% | 66.9% | 80.8% | 20.7% | 67.6% | 2.43% (active)
2 | O=C(CSc1nc2c(n1Nc1ccccc1)-c1ccccc1SC2)Nc1nc(-c2ccc(Cl)cc2)cs1 | 69.8% | 73.8% | 79.7% | 110% | 96.5% | 72.8% | 55% | 44.8% | 78.4% | 27%
3 | COC(=O)CCC1=C(CC(=O)OC)C(C)=N/C1=C\c1[nH]c(-c2ccc[nH]2)cc1OC | 61.5% | 38.7% | -25.3% (active) | 28.3% | 15.5% | 24.7% | 72.1% | 2.36% (active) | -6.53% (active) | -24.6% (active)
4 | Cc1cc(NC(=O)Nc2cccc3ccccc23)no1 | 102% | 109% | 89% | 146% | 98.4% | 104% | 126% | 107% | 106% | 81.2%
5 | CCC(CC)NCCCCCNc1cc(OC)cc2cccnc12 | 104% | 87.2% | 71.2% | 83.5% | 94.8% | 97.2% | 72.7% | 114% | 98.1% | 109%
6 | O=C(c1nn(-c2ccc(Cl)cc2)cc1O)n1nc(C(F)(F)F)cc1-c1ccccc1 | 31.5% | 45.9% | 37% | 69.3% | 38.8% | -20.6% (active) | 76% | 0.973% (active) | 13.1% | -30.4% (active)
7 | COc1ccc2c(c1)C(=O)c1c-2c(=O)n(CCCCCCC(=O)NO)c2ccccc12 | 31.3% | 8.66% (active) | -33.8% (active) | -9.14% (active) | -57.8% (active) | -55.4% (active) | -67.8% (active) | -7.49% (active) | 4.43% (active) | 5.2% (active)
8 | CCCCCCCC1(C)NC(=O)NC1=O (stereo not given) | 105% | 109% | 93.8% | 132% | 101% | 105% | 103% | 94.2% | 106% | 96.9%
9 | COc1ccc(-c2nc3sccn3c2-c2ccnc(S(C)(=O)=O)n2)cc1 | 79.7% | 93.4% | -82% (active) | 117% | 74.2% | -69% (active) | 120% | 77.8% | 87.2% | 40.5%
10 | CCC1=C(c2ccc(OC)cc2)C(C)(C)Oc2c1ccc(O)c2CN1CCCC1 | 88.8% | 51.8% | 31.3% | 57.3% | 57.5% | 44.5% | 58.4% | 21.2% | 14.3% | -4.25% (active)
11 | COc1ccc(-c2cc(Cc3cccs3)c(=O)n(Cn3ccc4ccccc43)n2)cc1 | 101% | 97.7% | 83% | 98.1% | 102% | 95.7% | 98.9% | 66% | 97.5% | 87%
12 | O=C(CCc1nnc(Cn2cncn2)o1)c1nc2ccccc2[nH]1 | 116% | 92.6% | 92.4% | 108% | 113% | 102% | 96% | 96.4% | 92.4% | 82%
13 | O=C(C=C=Nc1ccccc1)C(=O)N=C=Cc1ccccc1 | 72.6% | 77.7% | -51.3% (active) | -20.3% (active) | -58.3% (active) | 17.7% | 102% | -35.5% (active) | -16.3% (active) | 3.67% (active)
14 | COc1ccc(Cn2cc3c(c2-c2ccccc2)CCc2cncnc2-3)cc1 | 48.4% | 62.7% | 55.2% | 109% | 76.8% | 36.2% | 45.8% | 42.6% | 80% | 57.7%
15 | NCCCc1nnc(CCC(=O)c2nc3ccccc3[nH]2)o1 | 117% | 92.3% | 91.8% | 102% | 97.1% | 103% | 97.4% | 90.9% | 98.2% | 84.5%
16 | C[n+]1c2ccccc2c(NC2CCNCC2)c2[nH]c3ccccc3c21 | 10.3% | -17.5% (active) | 67.3% | 29.5% | 71.1% | 88.8% | 51.7% | -10.9% (active) | -12.8% (active) | -24.4% (active)
17 | CO[C@H]1/C=C/O[C@@]2(C)Oc3c(C)c(O)c4c(O)c(c(/C=N/N5CCN(C)CC5)c(O)c4c3C2=O)NC(=O)/C(C)=C\C=C\C(C)[C@H](O)[C@@H](C)[C@@H](O)[C@@H](C)[C@@H](OC(C)=O)[C@@H]1C (stereo not given in full) | 91.7% | 105% | 88% | 98.6% | 82.1% | 90.4% | 103% | 101% | 102% | 105%
18 | CCC(O)C(C)(C)C (stereo not given) | 99% | 101% | 101% | 98.8% | 110% | 94.3% | 96.3% | 116% | 111% | 110%
19 | Cc1cc(Cl)ccc1Nc1nc(C(F)(F)F)ccc1C(=O)NCC(=O)N/N=C/c1c(Cl)cccc1Cl | 48% | 78.3% | 65.9% | 76.8% | 57.7% | 0.101% (active) | 83.3% | 19.5% | 50.8% | 42.2%
20 | C/C(=N\N1CC(=O)NC1=O)c1ccc([N+](=O)[O-])o1 | 90.8% | 102% | 85.1% | 105% | 105% | 109% | 76.7% | 106% | 99.5% | 95.9%
21 | Cc1nc2c(O)cccc2cc1CO | 107% | 105% | 103% | 168% | 110% | 104% | 131% | 107% | 105% | 67.7%
22 | CCC(=O)Nc1ccccc1C#C/C=C\C#Cc1ccccc1C(F)(F)F | 52.7% | 58.8% | 22.4% | 75% | 53.4% | 45% | 11.8% | 39.1% | 74.2% | 117%
23 | ClC1=C(Cl)C(Cl)=C(Cl)C1=C/C=C/c1ccccc1 | -6.52% (active) | -46% (active) | -50.9% (active) | -5.53% (active) | -74% (active) | -4.48% (active) | -87.4% (active) | -21.4% (active) | -23.5% (active) | -43.2% (active)
24 | CCCOc1ccc2c(c1)CC[C@@H]1[C@@H]2CC[C@@]2(C)[C@H]1CC[C@]2(C)O | 80% | 82.7% | 69.9% | 69.3% | 93.9% | 62.3% | 114% | 72.8% | 75.9% | 73%
25 | CN(C)c1nc(-c2ccco2)n2nc(-c3ccco3)cc2n1 | 77% | 93.4% | 40.5% | 90.3% | 96.5% | 90.7% | 79.9% | 93% | 97.3% | 73.8%
26 | CSc1nc2c(c(=O)n1C)C(c1ccccc1)C1=C(N2)/C(=C/c2ccccc2)CCC1 (stereo not given) | 39.1% | 55.4% | 34.9% | 51% | 57.3% | 20.7% | 81.4% | 20.6% | 27.5% | -14.2% (active)
27 | O=C(Nc1ccc(C2=NCCCN2)cc1)Nc1ccc(C2=NCCCN2)cc1 | 64.1% | 94.8% | 90.1% | 109% | 87.7% | 79.3% | 77.4% | 73% | 71.6% | 69.8%
